Drawing on PubChem BioAssay (NCATS), this text covers Potency and viability (% of DMSO) for six molecules.

Experiment [1] is described as follows: Quantitative High-Throughput drug screen in 47 multiple myeloma cell lines against the NCATS MIPE library collection: FR4_PLB cell viability assay (AID 1918924; further: nearly all actives have a fitted effect of over 35% in size). An outline of the steps: (§1)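 Myeloma cell lines, 500 cells per well, exposed to MIPE 4.0 library compounds for 48 h at 37C, 5% CO2. Viability from ATP by CellTiter-Glo luminescence; normalised to DMSO (100%) and media-only (0%) wells.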

Experiment [2] in a line: Quantitative High-Throughput drug screen in 47 multiple myeloma cell lines against the NCATS MIPE library collection: Delta47_JCRB cell viability assay (AID 1918925; further: nearly all actives have a fitted effect of over 45% in size). An outline of the steps:
(§2)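 qHTS of the MIPE 4.0 collection: 500 myeloma cells/well, 48 h drug exposure at 37C in 5% CO2, then CellTiter-Glo for 5 min at room temperature before luminescence reading.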

Experiment [3] is described as follows: Quantitative High-Throughput drug screen in 47 multiple myeloma cell lines against the NCATS MIPE library collection: EJM_DSMZ cell viability assay (AID 1918926; further: nearly all actives have a fitted effect of over 30% in size). The essentials: as §2
Experiment [4] can be described thus: Quantitative High-Throughput drug screen in 47 multiple myeloma cell lines against the NCATS MIPE library collection: ARP1_JJKsccF8 cell viability assay (AID 1918928; further: nearly all actives have a fitted effect of over 40% in size). An outline of the steps:
(§3)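 Myeloma cells, 500 per well, were exposed to MIPE 4.0 drugs by pin transfer for 48 h at 37 °C, 5% CO2. Viability was read as ATP luminescence with CellTiter-Glo, normalised to DMSO-only (100%) and medium-only (0%) wells.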

Experiment [5] can be described thus: Quantitative High-Throughput drug screen in 47 multiple myeloma cell lines against the NCATS MIPE library collection: Karpas620_DSMZ cell viability assay (AID 1918959). Further: nearly all actives have a fitted effect of over 30% in size. An outline of the steps:
as §1

The nature of experiment [6]: Quantitative High-Throughput drug screen in 47 multiple myeloma cell lines against the NCATS MIPE library collection: KMM1_JCRB cell viability assay (AID 1918960). Further: nearly all actives have a fitted effect of over 30% in size. An outline of the steps:
as §3

A short description of experiment [7]: Quantitative High-Throughput drug screen in 47 multiple myeloma cell lines against the NCATS MIPE library collection: JIM3_ECACC cell viability assay (AID 1918963; further: nearly all actives have a fitted effect of over 35% in size). An outline of the steps: as §1
Experiment [8] in a line: Quantitative High-Throughput drug screen in 47 multiple myeloma cell lines against the NCATS MIPE library collection: JIM1_ECACC cell viability assay (AID 1918964). An outline of the steps:
as §2

Experiment [9] can be described thus: Quantitative High-Throughput drug screen in 47 multiple myeloma cell lines against the NCATS MIPE library collection: INA6_PLB cell viability assay (AID 1918965; further: nearly all actives have a fitted effect of over 55% in size). The essentials:
as §1

Experiment [10] can be described thus: Quantitative High-Throughput drug screen in 47 multiple myeloma cell lines against the NCATS MIPE library collection: JJN3_DSMZ cell viability assay (AID 1918966; further: nearly all actives have a fitted effect of over 50% in size). The essentials: as §2
The nature of experiment [11]: Quantitative High-Throughput drug screen in 47 multiple myeloma cell lines against the NCATS MIPE library collection: KMS27_JCRB cell viability assay (AID 1918970). Further: nearly all actives have a fitted effect of over 30% in size. The following applies: KMS27 myeloma cells, CellTiter-Glo ATP viability, 48 h; viability (% of DMSO): at 45.8 µM (top of the series). An outline of the steps:
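Myeloma cells (500 per well) were exposed to MIPE 4.0 compounds for 48 h at 37 °C, 5% CO2; viability was read as ATP luminescence with CellTiter-Glo, normalized to DMSO-only (100%) and media-only (0%) wells.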
In general terms: ATP-based viability assays read luminescence as a measure of living cells.

Experiment [12] is described as follows: Quantitative High-Throughput drug screen in 47 multiple myeloma cell lines against the NCATS MIPE library collection: KMS12BM_JCRB cell viability assay (AID 1918971). Further: nearly all actives have a fitted effect of over 35% in size. An outline of the steps:
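Steps: seed 500 cells per well; pin-transfer MIPE 4.0 library; incubate 48 h at 37C, 5% CO2, humidified; add CellTiter-Glo, 5 min room temperature; read luminescence.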

Experiment [13] can be described thus: Quantitative High-Throughput drug screen in 47 multiple myeloma cell lines against the NCATS MIPE library collection: AMO1_DSMZ cell viability assay (AID 1918927; further: nearly all actives have a fitted effect of over 30% in size). An outline of the steps: as §2
The nature of experiment [14]: Quantitative High-Throughput drug screen in 47 multiple myeloma cell lines against the NCATS MIPE library collection: Karpas417_ECACC cell viability assay (AID 1918961). The following applies: Karpas417 myeloma viability, CellTiter-Glo ATP luminescence, 48 h; viability (% of DMSO): at 45.8 µM (top of the series). An outline of the steps: as §1
Experiment [15] can be described thus: Quantitative High-Throughput drug screen in 47 multiple myeloma cell lines against the NCATS MIPE library collection: Karpas25_ECACC cell viability assay (AID 1918968; further: nearly all actives have a fitted effect of over 35% in size). An outline of the steps:
as §2

The nature of experiment [16]: Quantitative High-Throughput drug screen in 47 multiple myeloma cell lines against the NCATS MIPE library collection: ARD_JJKsccE7 cell viability assay (AID 1918929). The essentials:
as §2

A short description of experiment [17]: Quantitative High-Throughput drug screen in 47 multiple myeloma cell lines against the NCATS MIPE library collection: H1112_PLB cell viability assay (AID 1918967; further: nearly all actives have a fitted effect of over 30% in size). The essentials:
as §2

A short description of experiment [18]: Quantitative High-Throughput drug screen in 47 multiple myeloma cell lines against the NCATS MIPE library collection: KHM11_PLB cell viability assay (AID 1918962). Further: nearly all actives have a fitted effect of over 35% in size. An outline of the steps:
as §1

Records with an inconclusive call do not appear. Unmarked numbers belong to inactive results. Activity calls are given as the source filed them. The call rests on the fitted dose curve; in most records, active means well fitted curve in the direction sought with a large enough effect; inconclusive means small, poorly fitted or top-dose-only effect, or another doubt; inactive means no such curve, though single readings can be large; an effect the other way counts as inactive or inconclusive.
Potency means the concentration at half of the fitted maximal effect.

`COc1cc([C@H]2Oc3cc([C@H]4Oc5cc(O)cc(O)c5C(=O)[C@H]4O)ccc3O[C@H]2CO)ccc1O`: the Potency in experiment [1] was 18.7 µM (active); in [2], 13.2 µM (active); in experiment [3] it was 14.8 µM (active); in experiment [4], 16.6 µM (active); in experiment [7], 16.6 µM (active); in experiment [9] it was 13.2 µM (active). In addition, the results for the Potency in experiment [10] and in [12] were 9.35 µM (active) and 10.5 µM (active), respectively. For the same molecule, the Potency result in experiment [5], in experiment [6], in experiment [8] and in [11] was “inactive” each time.
In the case of `CC(=O)O[C@]1(C(C)=O)CC[C@H]2[C@@H]3C=C(Cl)C4=CC(=O)[C@@H]5C[C@H]5[C@]4(C)[C@@H]3CC[C@@]21C`, the Potency entry in experiment [1] was “inactive”. Besides, the Potency in experiment [2] was 8.33 µM (active); in [3] it was 11.8 µM (active); in experiment [13] it was 10.5 µM (active); in experiment [7], 23.5 µM (active); in [9], 14.8 µM (active); in experiment [15] it was 9.35 µM (active). The viability (% of DMSO) in [14] was 112% (active).
Take `NC(N)=Nc1nc(CSCCC(N)=NS(N)(=O)=O)cs1`: the Potency result in experiment [1], in experiment [4], in experiment [16], in experiment [5], in experiment [6] and in experiment [12] was “inactive” throughout. The Potency in experiment [2] was 10.5 µM (active); in [3], 23.5 µM (active); in [9] it was 11.8 µM (active); in [17] it was 16.6 µM (active).
On to `CC(C)CN(C[C@@H](O)[C@H](Cc1ccccc1)NC(=O)O[C@H]1CO[C@H]2OCC[C@H]21)S(=O)(=O)c1ccc(N)cc1`, for which the Potency entry in experiment [1], in experiment [13], in experiment [16], in experiment [5], in [6] and in experiment [8] was “inactive” in each case. Besides, the Potency in experiment [2] was 1.48 µM (active); in experiment [3] it was 5.9 µM (active); in experiment [7], 13.2 µM (active); in [10], 23.5 µM (active); in experiment [15], 3.72 µM (active); in experiment [12], 20.9 µM (active).
With `CN(C)CCOc1ccc(-c2nc(-c3ccc4c(c3)CCC4=NO)c(-c3ccncc3)[nH]2)cc1`, the Potency in experiment [1] is 18.7 µM (active); in experiment [2], 14.8 µM (active); in experiment [13], 18.7 µM (active); in [4], 16.6 µM (active); in experiment [16], 23.5 µM (active); in [5], 11.8 µM (active). Further, the Potency was 14.8 µM (active) in experiment [6]; 1.32 µM (active) in experiment [18]; 18.7 µM (active) in experiment [8]; 16.6 µM (active) in experiment [10]; 23.5 µM (active) in experiment [17]; 14.8 µM (active) in experiment [15]. Besides, the Potency in experiment [11] is 6.62 µM (active); in [12], 20.9 µM (active).
In the case of `O=C(Nc1ncc(SCCN2CCCC2)s1)[C@]1(c2ccc(S(=O)(=O)C3CC3)cc2)C[C@@H]1C1CCCCC1`, the Potency is 18.7 µM (active) in [1]; 14.8 µM (active) in experiment [2]; 18.7 µM (active) in [3]; 26.4 µM (active) in experiment [4]; 8.33 µM (active) in [5]; 10.5 µM (active) in experiment [14]. For the same molecule, the Potency in [18] was 16.6 µM (active); in experiment [7], 20.9 µM (active); in experiment [8] it was 6.62 µM (active); in experiment [9], 16.6 µM (active); in experiment [10] it was 16.6 µM (active); in experiment [17], 23.5 µM (active). In addition, the Potency in experiment [15] was 18.7 µM (active); in experiment [11], 7.43 µM (active); in [12] it was 23.5 µM (active).
